We go through 27 compounds from PubChem BioAssay (NCI).

Molecules are shown by their SMILES. Compounds without any hit were thinned out: in the full panel of roughly 83,000, 20% have a hit.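 Assay: single dose, 48 h. Readout: percent growth (0 = no net growth; negative = cell death). Active: <10.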 Values without a mark were called inactive. Activity calls are given as the source filed them.

Holding throughout (test): NCI-60 one-dose screen, 48 h (100 = growth as untreated, 0 = no growth, -100 = all killed)
What all share (details): 10 µM unless noted

Assay [1] concerns NCI-H23 lung.
Assay [2] concerns NCI-H226 lung.
Assay [3] deals with NCI-H322M lung.
In assay [4] the test system is HOP-62 NSCLC.
Assay [5] concerns NCI-H460 lung.
Assay [6] concerns HOP-92 NSCLC.
The subject of assay [7] is NCI-H522 lung.
Assay [8] concerns A549/ATCC NSCLC.
The test system of assay [9] is 786-0 renal.
Assay [10] deals with COLO 205 colon.

With `Cc1nc2ncnc(Cl)c2[nH]1`, the growth in assay [1] is 95.3%; in [2], 101%; in assay [3], 98.2%; in assay [4], 112%; in assay [5], 104%; in [6] it was 77.7%. In addition, the growth is 91.3% in assay [7], 93.1% in [8], 105% in assay [9] and 113% in assay [10].

Take `COc1cc(/C=C\c2cc(/C=C\c3ccc(O)c(OC)c3)n(C(=O)COc3ccc(Cl)cc3Cl)n2)ccc1O`: the growth in assay [1] was 14.1%; in assay [2], 26.5%; in assay [3], 40.8%; in [4], 11.3%; in assay [5], 9.28% (active); in [6], 12.5%. In addition, the growth in assay [7] is -28.7% (active); in [8], 10.6%; in assay [9] it was 13.7%; in assay [10], 82.4%.

With `CCc1ccc(Oc2cn[nH]c2-c2ccc(OCCc3ccc(F)cc3)cc2O)cc1`, the growth in assay [1] is 92.8%; in [2], 96.7%; in assay [3], 98.6%; in assay [4], 114%; in [5], 94.8%; in assay [6] it was 83.2%. The growth in assay [7] was -36.5% (active); in assay [8], 66.9%; in assay [9], 99.7%; in assay [10], 108%.

In the case of `CN(C)CCCC1(c2ccc(F)cc2)OCc2cc(-c3cccc4[nH]ccc34)ccc21` (stereo not given), the growth in assay [1] is 75.2%; in assay [2] it was 65.7%; in assay [3], 61.5%; in assay [4] it was 16.2%; in assay [5], -23.3% (active); in assay [6], 30.6%. For the same compound, the growth is 28% in assay [7], 28.3% in assay [8], 37% in assay [9] and -64.2% (active) in assay [10].

As to `CC(C)N1CN2C(=S)NC3C2N(C1)C(=S)N3C` (stereo not given), the growth in [1] is 102%; in [2] it was 100%; in assay [3], 104%; in [4] it was 103%; in assay [5] it was 105%; in [6] it was 101%. The growth was 90.2% in [7], 90.8% in assay [8], 99.3% in [9] and 120% in assay [10].

As to `CCN(CC)CCCN1C(=O)c2c(c(C)c3c(oc4cc(O)ccc43)c2C)C1=O`, the growth in assay [1] is 104%; in assay [2], 35.4%; in assay [3] it was 92.5%; in assay [4], 94.5%; in assay [5], -24.6% (active); in [6], 93.7%. Further, the growth in assay [7] was 82.6%; in [8], -74% (active); in assay [9] it was -80.6% (active); in assay [10], 57.4%.

Consider `CCCCC(=O)c1ccco1`, for which the growth in assay [1] is 89.2%; in assay [2] it was 95.1%; in assay [3], 105%; in assay [4] it was 88.7%; in [5], 106%; in assay [6], 99.9%. Moreover, the growth was 92.2% in [7], 97.9% in assay [8], 97.5% in assay [9] and 104% in assay [10].

Turning to `CCCCCC(=O)OCC(=O)O[C@@H]1C[C@]2(C(C)C)O[C@@]1(C)[C@@H]1CC[C@@H](C)[C@H]1[C@@H]2OC(=O)/C=C/c1ccccc1`, the growth was 91.3% in [1]; 86% in assay [2]; 84.6% in assay [3]; 91.7% in assay [4]; 93.3% in assay [5]; 95.3% in assay [6]. The growth in assay [7] is 55.9%; in [8], 78.7%; in [9], 54.4%; in [10] it was 73.9%.

In the case of `O=C(O)CCCN1C(=O)/C(=C/C(Cl)=C/c2ccccc2)SC1=S`, the growth in assay [1] is 31.3%; in assay [2], 41.9%; in [3], 77.2%; in [4] it was 88%; in assay [5], 57.4%; in [6] it was 14.2%. The growth in assay [7] was 12.2%; in assay [8], 65%; in [9] it was -11.5% (active); in assay [10], 11.6%.

As to `CCCCCCCCCCCCCCCC(N)c1ccccc1` (stereo not given), the growth is -24.4% (active) in assay [1]; 87.6% in assay [2]; 92.9% in assay [3]; -33.9% (active) in assay [4]; -66.8% (active) in assay [5]; 31.4% in [6]. For the same compound, the growth is 63.5% in assay [7], 31.9% in assay [8], 1.55% (active) in [9] and -57.8% (active) in assay [10].

On to `O=C1/C(=C/c2ccc(F)cc2)COc2ccc(O)cc21`, for which the growth is 97% in assay [1]; 108% in [2]; 94.6% in [3]; 104% in [4]; 98.8% in [5]; 104% in assay [6]. Also, the growth is 75.7% in assay [7], 92.5% in [8], 79.8% in assay [9] and 94.3% in [10].

For `O=C1c2cccc3cccc(c23)C(=O)N1N1C(=O)c2cccc3c(N4CCOCC4)ccc(c23)C1=O`, the growth was 89.1% in [1]; 95.4% in assay [2]; 94.5% in assay [3]; 87.3% in assay [4]; 101% in assay [5]; 85.6% in assay [6]. Further, the growth is 102% in assay [7], 95.5% in [8], 102% in assay [9] and 108% in assay [10].

`COc1ccc(C(=O)Nc2ncc(Cc3cccc(Cl)c3)s2)cc1OC`: the growth in [1] was 46.8%; in [2], 42.2%; in [3], 39.6%; in [4], 4.67% (active); in assay [5], 13.7%; in assay [6] it was 54.6%. The growth in assay [7] was -11% (active); in assay [8], 34%; in assay [9] it was 26.9%; in assay [10] it was 1.48% (active).

In the case of `C#Cc1cccc(Nc2ncnc3ccc(-c4cnc(N)nc4)cc23)c1`, the growth was 50% in [1]; 53.2% in assay [2]; -7.64% (active) in assay [3]; 28.4% in assay [4]; 37.8% in [5]; 15% in [6]. Moreover, the growth in [7] was 10.5%; in assay [8], 35.9%; in assay [9], 36.3%; in [10], 52.6%.

In the case of `COc1ccc2nc3ccc(OC)cc3c(SCCCN)c2c1`, the growth was 74.5% in [1]; 97.8% in [2]; 114% in [3]; 79.8% in [4]; 110% in assay [5]; 43.6% in [6]. In addition, the growth is 57.7% in assay [7], 79.6% in assay [8], 49% in assay [9] and 48.9% in [10].

Take `N#CC1CCc2c(c(-c3cn[nH]c3C(F)(F)F)nc3c(F)cc4[nH]ncc4c23)C1` (stereo not given): the growth was 25.3% in [1]; 48.8% in assay [2]; 30.8% in [3]; 34.8% in [4]; 38.9% in [5]; 36.5% in assay [6]. Moreover, the growth was -14.6% (active) in assay [7], 75% in assay [8], 36.8% in [9] and 7.05% (active) in assay [10].

Take `Cn1c(O)c(C=NCCN=Cc2c(O)n(C)c(=O)n(C)c2=O)c(=O)n(C)c1=O`: the growth in assay [1] was 97%; in assay [2], 92.3%; in assay [3] it was 89.3%; in assay [4], 90.7%; in assay [5] it was 107%; in [6], 86.2%. In addition, the growth in assay [7] is 105%; in assay [8], 100%; in assay [9], 113%; in [10] it was 101%.

For the compound `N#C/C(=C/c1ccc([N+](=O)[O-])cc1)n1nnc2cc(F)c(F)cc21`, the growth was 93.8% in [1]; 102% in assay [2]; 98.4% in [3]; 96.6% in assay [4]; 33.1% in [5]; 99.6% in assay [6]. In addition, the growth is 62.6% in assay [7], 87.6% in assay [8], 42.1% in assay [9] and 77.4% in [10].

On to `Cc1ccc(NC(=S)NNC(=S)NNc2ccccc2)cc1C`, for which the growth in assay [1] is 99.9%; in [2], 99.7%; in assay [3], 85.5%; in assay [4], 106%; in assay [5], 96.3%; in assay [6], 55.4%. Also, the growth in assay [7] was 86.3%; in [8] it was 101%; in assay [9], 114%; in assay [10], 107%.

Take `COc1ccc2c(O)c(/C=C3\N=Nc4ncccc43)oc2c1C[C@H]1CCNC[C@H]1F`: the growth was -3.41% (active) in [1]; 1.06% (active) in assay [2]; 9.44% (active) in assay [3]; 5.59% (active) in [4]; -26% (active) in assay [5]; 25.7% in [6]. The growth in [7] is -13.5% (active); in [8] it was 0.136% (active); in assay [9], -18.6% (active); in assay [10] it was -51.8% (active).

With `CC(C)(C)[Si](C)(C)O[C@H]1C(=O)C=CN2CC=C[C@@H]12`, the growth in assay [1] is 93.3% [100 µM]; in assay [2] it was 94.4% [100 µM]; in [3], 104% [100 µM]; in [4], 111% [100 µM]; in assay [5], 103% [100 µM]; in assay [6], 93.9% [100 µM]. The growth in [7] was 91.7% [100 µM]; in assay [8], 110% [100 µM]; in assay [9] it was 105% [100 µM]; in assay [10], 122% [100 µM].

For `COC1=CC(c2ccc[nH]2)=N/C1=C\c1[nH]c(C)c(C(=O)OCc2ccccc2)c1C`, the growth is -15.7% (active) in assay [1]; -25.2% (active) in assay [2]; -11% (active) in assay [3]; -43.2% (active) in assay [4]; -11.8% (active) in assay [5]; -26.3% (active) in assay [6]. Further, the growth in [7] was -59.6% (active); in assay [8], -26.8% (active); in assay [9], -49.2% (active); in assay [10], -82% (active).

On to `COC(=O)/C=C1/SC(=Nc2ccc(C)cc2)N(CCc2c[nH]c3ccc(O)cc23)C1=O`, for which the growth in assay [1] was 72.7%; in assay [2], 83.1%; in assay [3] it was 97.7%; in [4] it was 55.6%; in assay [5], 52.2%; in assay [6], 53.7%. The growth is 42.5% in [7], 84% in assay [8], 57.2% in assay [9] and 108% in [10].

Regarding `N#Cc1nn(-c2cc(=O)[nH]c3ccc(Cl)cc23)c(N)c1C#N`, the growth in assay [1] is 104%; in assay [2], 99.4%; in assay [3], 91.9%; in assay [4] it was 87.2%; in assay [5], 114%; in assay [6] it was -79.6% (active). The growth in assay [7] was 87.1%; in assay [8], 98.3%; in [9] it was 93.4%; in assay [10] it was 100%.

On to `COc1cccc(CNc2ncnc3c2ncn3C2OC(CO)C(O)C2O)c1O` (stereo not given), for which the growth was 7.98% (active) in assay [1]; 31.6% in [2]; 11.3% in assay [3]; 1.76% (active) in [4]; 45.7% in [5]; -32.7% (active) in assay [6]. Moreover, the growth in [7] is 8.65% (active); in assay [8] it was 23.9%; in assay [9], 7.21% (active); in assay [10], 24.6%.

Consider `Cc1cnc(C(=O)NNc2nc3sc4c(c3c(=O)n2C)C(C)CCC4)cn1` (stereo not given), for which the growth is 5.46% (active) in assay [1]; -1.53% (active) in [2]; 9.91% (active) in assay [3]; -39.1% (active) in assay [4]; 4.18% (active) in assay [5]; -9.03% (active) in [6]. Also, the growth in [7] was -9.87% (active); in [8], -5.22% (active); in [9] it was 0.305% (active); in [10], 0.0868% (active).

Take `O=C(CSc1nc2ccc([N+](=O)[O-])cc2[nH]1)Nc1cccc(C(F)(F)F)c1`: the growth is 1.74% (active) in assay [1]; 10.8% in assay [2]; 50.1% in [3]; 27.6% in assay [4]; 14.4% in assay [5]; -28.9% (active) in [6]. Further, the growth in assay [7] was 3.44% (active); in [8], 23.2%; in assay [9], 23.9%; in assay [10] it was 16.8%.
